Measurements as given in ChEMBL document CHEMBL2218924, “A broad activity screen in support of a chemogenomic map for kinase signalling research and drug discovery” (Biochem J, 2013).

Tests used:
[1] = target: Mitogen-activated protein kinase 10 (Homo sapiens) (UniProt P53779); conditions: at 10 µM
[2] = target: Vascular endothelial growth factor receptor 2 (Homo sapiens) (UniProt P35968); conditions: at 1 µM
[3] = target: Vascular endothelial growth factor receptor 2 (Homo sapiens) (UniProt P35968); conditions: at 10 µM
[4] = target: LIM domain kinase 1 (Homo sapiens) (UniProt P53667); conditions: at 1 µM
[5] = target: LIM domain kinase 1 (Homo sapiens) (UniProt P53667); conditions: at 10 µM
[6] = target: T1, Serine/threonine-protein kinase STK11 (Homo sapiens) (UniProt Q15831); conditions: at 1 µM
T1 sequence (whole entry): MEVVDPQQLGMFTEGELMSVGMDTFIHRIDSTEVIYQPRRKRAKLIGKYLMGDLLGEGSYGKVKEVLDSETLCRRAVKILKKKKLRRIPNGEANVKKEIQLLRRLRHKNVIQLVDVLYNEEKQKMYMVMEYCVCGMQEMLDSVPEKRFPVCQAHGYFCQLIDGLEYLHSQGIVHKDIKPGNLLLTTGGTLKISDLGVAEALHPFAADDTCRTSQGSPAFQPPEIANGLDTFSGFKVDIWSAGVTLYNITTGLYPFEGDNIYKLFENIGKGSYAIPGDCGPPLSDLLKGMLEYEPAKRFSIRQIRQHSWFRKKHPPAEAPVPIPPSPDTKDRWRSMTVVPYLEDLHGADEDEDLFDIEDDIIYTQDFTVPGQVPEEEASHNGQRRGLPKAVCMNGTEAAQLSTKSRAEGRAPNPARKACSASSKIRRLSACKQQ

[7] = target: T1, Serine/threonine-protein kinase STK11 (Homo sapiens); conditions: at 10 µM
[8] = target: Serine/threonine-protein kinase 10 (Homo sapiens) (UniProt O94804); conditions: at 1 µM
[9] = target: Serine/threonine-protein kinase 10 (Homo sapiens) (UniProt O94804); conditions: at 10 µM
[10] = target: Tyrosine-protein kinase Lck (Homo sapiens) (UniProt P06239); conditions: at 1 µM
Chain of Tyrosine-protein kinase Lck (Homo sapiens) (P06239 2-509 limits assumed): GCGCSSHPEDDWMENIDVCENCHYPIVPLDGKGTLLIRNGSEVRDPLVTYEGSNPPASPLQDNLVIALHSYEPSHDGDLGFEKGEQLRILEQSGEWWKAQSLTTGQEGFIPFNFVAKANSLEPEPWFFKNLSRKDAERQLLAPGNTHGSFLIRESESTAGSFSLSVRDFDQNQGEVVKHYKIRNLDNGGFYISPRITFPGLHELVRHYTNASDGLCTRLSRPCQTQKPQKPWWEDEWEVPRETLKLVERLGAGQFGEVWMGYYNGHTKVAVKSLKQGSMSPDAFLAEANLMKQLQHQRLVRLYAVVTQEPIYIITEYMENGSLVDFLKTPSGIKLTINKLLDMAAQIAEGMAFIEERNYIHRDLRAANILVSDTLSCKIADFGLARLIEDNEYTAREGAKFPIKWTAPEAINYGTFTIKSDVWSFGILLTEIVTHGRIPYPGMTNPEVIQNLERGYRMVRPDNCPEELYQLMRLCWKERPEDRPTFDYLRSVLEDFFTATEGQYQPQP

Chain of Mitogen-activated protein kinase 10 (Homo sapiens) (P53779 whole entry): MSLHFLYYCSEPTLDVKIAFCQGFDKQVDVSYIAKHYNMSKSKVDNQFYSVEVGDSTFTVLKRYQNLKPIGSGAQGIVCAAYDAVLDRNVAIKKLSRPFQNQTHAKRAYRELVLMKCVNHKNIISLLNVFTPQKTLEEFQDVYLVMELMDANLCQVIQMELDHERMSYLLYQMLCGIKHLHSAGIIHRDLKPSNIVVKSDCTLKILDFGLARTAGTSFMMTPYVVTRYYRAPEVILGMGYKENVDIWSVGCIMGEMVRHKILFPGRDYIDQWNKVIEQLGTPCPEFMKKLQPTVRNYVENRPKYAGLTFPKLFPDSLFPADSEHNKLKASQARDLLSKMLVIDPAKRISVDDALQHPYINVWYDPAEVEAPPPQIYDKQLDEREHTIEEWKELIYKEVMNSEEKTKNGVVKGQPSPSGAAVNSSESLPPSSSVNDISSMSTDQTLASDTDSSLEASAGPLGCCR
Chain of Vascular endothelial growth factor receptor 2 (Homo sapiens) (P35968 whole entry, the tested form may be a part): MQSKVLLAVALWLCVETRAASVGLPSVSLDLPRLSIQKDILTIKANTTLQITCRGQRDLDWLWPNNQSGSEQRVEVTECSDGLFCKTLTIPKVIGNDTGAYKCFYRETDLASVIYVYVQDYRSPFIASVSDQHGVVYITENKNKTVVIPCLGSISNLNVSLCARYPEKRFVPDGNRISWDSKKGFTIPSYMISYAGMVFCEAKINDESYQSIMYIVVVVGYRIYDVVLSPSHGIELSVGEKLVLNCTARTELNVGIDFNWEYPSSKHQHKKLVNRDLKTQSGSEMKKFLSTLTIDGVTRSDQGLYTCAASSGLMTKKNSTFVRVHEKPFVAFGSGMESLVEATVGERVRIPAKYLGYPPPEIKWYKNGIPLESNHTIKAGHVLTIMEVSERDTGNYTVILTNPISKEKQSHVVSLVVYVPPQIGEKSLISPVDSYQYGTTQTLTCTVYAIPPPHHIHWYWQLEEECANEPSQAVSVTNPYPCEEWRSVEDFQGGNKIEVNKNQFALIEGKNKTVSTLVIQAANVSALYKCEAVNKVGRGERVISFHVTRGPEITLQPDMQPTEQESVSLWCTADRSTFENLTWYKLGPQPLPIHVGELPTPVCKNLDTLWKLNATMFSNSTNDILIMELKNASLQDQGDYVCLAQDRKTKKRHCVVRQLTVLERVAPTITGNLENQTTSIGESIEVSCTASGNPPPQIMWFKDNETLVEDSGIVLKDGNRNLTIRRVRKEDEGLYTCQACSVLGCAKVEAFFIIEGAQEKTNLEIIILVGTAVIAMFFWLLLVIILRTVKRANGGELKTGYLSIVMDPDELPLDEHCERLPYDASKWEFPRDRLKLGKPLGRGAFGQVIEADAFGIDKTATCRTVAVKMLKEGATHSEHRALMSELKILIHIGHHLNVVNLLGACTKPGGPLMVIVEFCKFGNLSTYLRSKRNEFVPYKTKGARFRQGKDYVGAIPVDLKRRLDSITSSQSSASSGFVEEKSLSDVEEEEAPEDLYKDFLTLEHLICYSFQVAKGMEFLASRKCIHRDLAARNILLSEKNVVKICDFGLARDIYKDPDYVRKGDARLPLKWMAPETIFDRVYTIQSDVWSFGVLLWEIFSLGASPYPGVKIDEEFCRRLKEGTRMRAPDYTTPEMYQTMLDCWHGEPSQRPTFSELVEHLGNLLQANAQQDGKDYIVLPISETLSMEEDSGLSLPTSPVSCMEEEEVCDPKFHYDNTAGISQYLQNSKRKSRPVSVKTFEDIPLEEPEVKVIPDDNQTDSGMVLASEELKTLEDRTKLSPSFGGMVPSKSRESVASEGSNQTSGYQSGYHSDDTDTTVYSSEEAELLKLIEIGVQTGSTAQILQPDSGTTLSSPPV
Chain of Serine/threonine-protein kinase 10 (Homo sapiens) (O94804 whole entry, looked up): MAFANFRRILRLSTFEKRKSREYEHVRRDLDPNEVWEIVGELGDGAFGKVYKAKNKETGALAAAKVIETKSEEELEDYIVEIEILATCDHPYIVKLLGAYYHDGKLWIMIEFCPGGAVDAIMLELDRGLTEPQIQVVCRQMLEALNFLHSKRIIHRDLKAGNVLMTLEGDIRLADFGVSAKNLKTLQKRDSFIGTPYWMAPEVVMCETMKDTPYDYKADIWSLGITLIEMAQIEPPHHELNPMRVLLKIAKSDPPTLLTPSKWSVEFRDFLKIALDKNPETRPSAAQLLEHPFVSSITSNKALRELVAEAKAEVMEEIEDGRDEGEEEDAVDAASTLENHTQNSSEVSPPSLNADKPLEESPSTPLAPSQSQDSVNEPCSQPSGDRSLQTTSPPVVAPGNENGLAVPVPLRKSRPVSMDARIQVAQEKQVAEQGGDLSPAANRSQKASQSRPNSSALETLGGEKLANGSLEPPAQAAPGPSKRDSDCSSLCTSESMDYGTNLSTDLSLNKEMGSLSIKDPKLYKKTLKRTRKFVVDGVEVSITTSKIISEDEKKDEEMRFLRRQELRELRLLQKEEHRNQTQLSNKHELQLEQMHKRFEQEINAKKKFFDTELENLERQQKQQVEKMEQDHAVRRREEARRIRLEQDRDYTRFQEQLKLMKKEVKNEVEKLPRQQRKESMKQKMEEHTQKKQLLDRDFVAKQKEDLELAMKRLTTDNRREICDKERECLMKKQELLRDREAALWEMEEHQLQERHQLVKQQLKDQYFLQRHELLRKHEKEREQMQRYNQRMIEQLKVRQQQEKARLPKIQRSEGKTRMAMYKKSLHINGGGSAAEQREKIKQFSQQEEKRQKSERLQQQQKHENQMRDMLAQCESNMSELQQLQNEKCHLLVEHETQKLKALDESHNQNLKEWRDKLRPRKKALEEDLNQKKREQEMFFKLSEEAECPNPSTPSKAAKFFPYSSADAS
Chain of LIM domain kinase 1 (Homo sapiens) (P53667 whole entry, looked up, the tested form may be a part): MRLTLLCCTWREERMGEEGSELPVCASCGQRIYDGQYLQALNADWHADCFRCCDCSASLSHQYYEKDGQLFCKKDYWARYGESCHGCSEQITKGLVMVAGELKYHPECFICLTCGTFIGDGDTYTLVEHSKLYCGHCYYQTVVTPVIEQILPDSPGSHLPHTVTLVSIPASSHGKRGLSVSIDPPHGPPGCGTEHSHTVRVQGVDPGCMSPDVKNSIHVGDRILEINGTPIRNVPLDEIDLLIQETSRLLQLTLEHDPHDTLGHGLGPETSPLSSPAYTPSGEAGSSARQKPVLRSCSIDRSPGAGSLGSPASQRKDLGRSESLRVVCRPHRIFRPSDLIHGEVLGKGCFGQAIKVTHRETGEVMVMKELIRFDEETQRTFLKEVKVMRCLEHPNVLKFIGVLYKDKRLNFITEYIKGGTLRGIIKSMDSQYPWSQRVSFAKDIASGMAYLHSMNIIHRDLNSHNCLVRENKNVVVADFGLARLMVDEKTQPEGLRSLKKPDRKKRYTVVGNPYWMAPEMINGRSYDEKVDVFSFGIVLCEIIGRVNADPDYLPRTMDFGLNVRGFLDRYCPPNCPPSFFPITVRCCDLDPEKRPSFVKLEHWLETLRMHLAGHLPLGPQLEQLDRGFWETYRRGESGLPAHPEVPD

SMILES	residual activity [1] [%]	residual activity [2] [%]	residual activity [3] [%]	residual activity [4] [%]	residual activity [5] [%]	residual activity [6] [%]	residual activity [7] [%]	residual activity [8] [%]	residual activity [9] [%]	residual activity [10] [%]
O=c1c2ccccc2[nH]c(=S)n1CCN1CCC(=C(c2ccc(F)cc2)c2ccc(F)cc2)CC1	54	103	90	119	93	123	128	107	97	144
O=[N+]([O-])c1ccc(-c2nc(-c3ccc(F)cc3)c(-c3ccncc3)[nH]2)cc1	21	85	93	96	90	98	99	114	108	71
CC(C)n1cnc2/c(=N/c3cccc(Cl)c3)nc(NCCO)[nH]c21	60	85	53	96	80	96	81	89	47	48
O=C1Nc2ccc(Br)cc2/C1=C\c1cc2c([nH]1)CCCC2	–	12	4	–	–	97	99	74	76	–
Cc1ccc(S(=O)(=O)/C=C/C#N)cc1	84	101	95	92	92	94	100	109	108	96
c1ccc2c(-c3ccncc3)c[nH]c2c1	–	100	78	98	64	100	90	86	54	102
Oc1ccc(-c2nc(-c3ccc(F)cc3)c(-c3ccncc3)[nH]2)cc1	-2	98	49	101	69	108	99	92	59	61
c1ccc(-c2n[nH]c3c2oc2ccccc23)cc1	32	5	3	88	64	–	–	92	70	–
COc1cccc(-c2cc(=O)c3ccccc3o2)c1N	95	101	102	93	93	103	100	114	105	85
N#Cc1cnc2cnc(NCc3cccnc3)cc2c1Nc1ccc(F)c(Cl)c1	80	–	76	42	27	–	–	96	93	68
CC(=O)c1ccc(N2CCOCC2)cc1O	85	106	91	104	83	97	–	102	90	–
N#CC(C#N)=C(N)/C(C#N)=C/c1ccc(O)cc1	88	–	92	–	–	–	–	98	96	–
CCN(CC)C(=O)c1ccc(Nc2nc(OCC3CCCCC3)c3nc[nH]c3n2)cc1	-4	33	3	39	10	–	–	45	13	10
Cc1cc(Nc2nc(-c3ccccc3)nc3ccccc23)n[nH]1	12	5	1	51	18	–	71	50	10	23
Cc1cncc2cccc(S(=O)(=O)N3CCCN(C(=O)CN)C[C@H]3C)c12	124	99	74	92	51	91	69	54	21	97
COc1cc2ncc(-c3ccccc3)nc2cc1OC	79	–	–	–	–	–	–	90	88	–
CO[C@H]1[C@@H](OC)C[C@H](C)[C@@H](OC)C2=CC(=O)C=C(NC(=O)/C(C)=C/C=C/[C@H](OC)[C@@H](OC(N)=O)/C(C)=C/[C@@H]1C)C2=O	110	97	87	109	90	97	90	100	–	142
O=Nc1c(-c2c(O)[nH]c3ccccc23)[nH]c2ccccc12	-2	4	1	61	21	83	44	66	71	13
CN(C)CCCn1cc(C2=C(c3c[nH]c4ccccc34)C(=O)NC2=O)c2ccccc21	101	61	14	117	73	105	102	33	15	109
O=C1NC(=O)c2c1c1c3ccccc3[nH]c1c1[nH]c3cc(Br)ccc3c21	67	70	58	99	76	96	100	98	95	79
COc1ccc(S(=O)(=O)N(CCO)c2ccccc2CN(C)C/C=C/c2ccc(Cl)cc2)cc1	88	100	95	93	83	100	93	107	89	80
Cn1cnc2cc3c(Nc4cccc(Br)c4)ncnc3cc21	9	49	19	105	57	101	99	31	10	42
Cn1cc(/C=C2\C(=O)Nc3ccc(S(N)(=O)=O)cc32)c2ccccc21	40	28	7	101	53	103	100	45	7	20
Oc1n[nH]c2nnc(-c3c(-c4ccccc4)nn4ccccc34)cc12	43	93	89	77	87	91	96	100	79	88
C[C@@H](N)[C@H]1CC[C@H](C(=O)Nc2ccncc2)CC1	86	113	108	–	89	97	96	–	59	–
COc1cc2ncnc(Nc3ccc(NC(=O)c4ccccc4)cc3)c2cc1OC	76	95	35	110	56	108	109	71	33	70
COc1cc2ncnc(Nc3ccc(Oc4ccccc4)cc3)c2cc1OC	148	49	7	78	34	102	93	–	–	0
COc1ccc(CNc2nc(N(CCO)CCO)nc3c2ncn3C(C)C)cc1	70	79	74	90	88	126	73	101	88	62
N#CCCc1ccc2c(c1)-c1[nH]c3ccc([N+](=O)[O-])cc3c1CC(=O)N2	43	30	13	–	–	–	–	57	58	14
